CASP6 VEID inh – human caspase-6 inhibitors, primary screen, biochemical, VEID-R110 fluorescence, single point, set 2; inhibition, % at 12.5 µM; purified caspase-6, Z-VEID-R110 cleavage fluorescence; P55212; actives 0.53% (n = 350,000);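 active = mean inhibition across replicates at least about 35%, with every replicate also reaching that limit, limit read from the data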;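 note: 0% = median of neutral control wells and 100% = no fluorescence left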
Target sequence (P55212 24-179 limits assumed): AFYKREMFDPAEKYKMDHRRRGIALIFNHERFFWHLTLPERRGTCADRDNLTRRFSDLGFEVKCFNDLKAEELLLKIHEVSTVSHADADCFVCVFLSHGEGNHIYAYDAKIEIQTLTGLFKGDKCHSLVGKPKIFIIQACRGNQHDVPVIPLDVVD
Target sequence (P55212 194-293 limits assumed): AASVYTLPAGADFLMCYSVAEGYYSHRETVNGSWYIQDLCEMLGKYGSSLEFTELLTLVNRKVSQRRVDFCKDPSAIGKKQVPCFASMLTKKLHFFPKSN
SIRT5 inh – SIRT5 desuccinylase inhibitors, primary screen, biochemical, fluorescence imaging, single point, set 5; Purified SirT5, succinyl-peptide AMC, trypsin-coupled fluorescence; actives 1.1% (n = 330,000); inhibition, % at 15 µM; in the data active = inhibition above about 15%
Target sequence (Q9NXA8 whole entry, looked up): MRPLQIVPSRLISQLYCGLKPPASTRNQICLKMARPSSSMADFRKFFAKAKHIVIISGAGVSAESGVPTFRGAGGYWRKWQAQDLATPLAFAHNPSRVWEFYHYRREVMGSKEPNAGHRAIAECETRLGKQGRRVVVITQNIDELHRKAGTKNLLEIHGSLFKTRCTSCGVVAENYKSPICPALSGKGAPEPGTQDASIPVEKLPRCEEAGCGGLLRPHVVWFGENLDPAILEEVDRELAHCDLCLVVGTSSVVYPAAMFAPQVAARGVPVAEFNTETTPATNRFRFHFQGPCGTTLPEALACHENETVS
FGF22 binding – binders of human FGF22 protein, primary screen, FGF22 synaptogenesis inhibitor project, biophysical, thermal shift, single point. Fibroblast growth factor 22 (Homo sapiens), Q9HCT0. recombinant FGF22 thermal shift, SYPRO orange fluorescence; percent of sucrose octasulfate shift, DMSO zero. activity (Tm shift, normalised), % at 9.99 µM. actives 1.5% (n = 340,000). AID 651658, 2012;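 active = mean Tm shift, scaled 0 neutral to 100 positive control, at about 1.3% or above, every replicate too, limit read from the data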
INS-1E GSIS act – GLuc luminescence reporter in INS-1E cells, primary screen for activators of glucose-dependent secretion of insulin; INS-1E GLuc reporter insulin secretion, 2-3 h; activation, % at 16.6 µM; actives 0.61% (n = 370,000);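 active = lowest replicate activation of at least 40%, so every replicate reaches that level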;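 note: 0% = median of neutral control wells and 100% = median of IBMX positive control wells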
ERAP1 HTS inh – human ERAP1 aminopeptidase inhibitors, primary screen, biochemical, single point, plate reader; inhibition, % at 10.7 µM; Endoplasmic reticulum aminopeptidase 1 (Homo sapiens), Q9NZ08; recombinant ERAP1, Leu-AMC fluorescence, 60 min; actives 0.15% (n = 340,000);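 active = mean replicate inhibition of at least 30%, or all replicates individually reaching that 30% level; inactive = mean below 30% and not every replicate reaching it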;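 note: 0% = neutral control wells and 100% = L-leucinethiol positive control wells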
Numbers without * were called inactive; . = no result shown. Only some compounds are listed: those with a hit (about 3.3% of all), similar ones and a draw of the others.

SMILES	CASP6 VEID inh	SIRT5 inh	FGF22 binding	INS-1E GSIS act	ERAP1 HTS inh
NC(=S)Nc1ncc(C(F)(F)F)cc1Cl	1	-3	43*	-8	4
CCc1nc2c(OCc3ccccc3C(=O)OC)cccn2c1N(C)C(=O)c1ccncc1	4	.	0	117*	-2
NC(=S)N=Nc1c(O)n(CCCl)c2ccccc12	-2	19*	0	7	0
Cc1nnc(-c2ccc(Cl)cc2)nc1NCCN(C)C	-5	18*	0	10	0
COCCNC(=O)[C@@H]1[C@@H](CO)[C@@H]2Cn3c(ccc(-c4ccc(OC)cc4)c3=O)[C@H]1N2C(=O)NC(C)C	-2	-83	0	4	0
C[C@@H]1CN([C@@H](C)CO)S(=O)(=O)c2ccc(C3=CCCCC3)cc2O[C@H]1CN(C)C(=O)Nc1ccc2c(c1)OCO2	-1	10	0	-14	0
COc1ccc2c([N+](=O)[O-])c(Cl)[nH]c2c1	63*	-1	0	16	-3
COc1ccc(N2C(=O)CCC2=O)c(OC)c1	1	2	0	42	3
O=C(Cc1cccnc1)N1CC(=O)N2[C@H](C1)[C@H](c1ccc(/C=C/c3ccccc3)cc1)[C@@H]2CO	-1	2	0	-25	-1
CO[C@H]1CN(C)C(=O)c2cc(NC(=O)c3nc4ccccc4s3)ccc2OC[C@H](C)N(Cc2cncnc2)C[C@@H]1C	.	15*	0	0	.
CC1=C(/C=C/C(C)=C/C=C/C(C)=C/CO)C(C)(C)CCC1	5	26*	0	.	1
CCOC(=O)c1ccc(NC(=O)N2CCN(c3ccccc3OC)CC2)cc1	4	-1	0	-12	-1
OC[C@@H]1[C@@H](c2ccc(C#CC3CCCC3)cc2)[C@H]2CN(CCC(F)(F)F)CCCCN12	-1	-2	0	170*	6
O=C(CN1CCC(c2nc3ccccc3s2)CC1)N1CCCCC1	-4	38*	42	4	-2
CN1CCN(C(=O)C[C@@H]2C[C@H]3c4cc(NC(=O)Nc5ccc(F)cc5)ccc4O[C@H]3[C@H](CO)O2)CC1	1	-2	0	7	1
O=C(c1ccc(C(F)(F)F)cc1)C1CCCN(C(=O)CCN2CCCO2)C1 (configuration not stated)	0	11	44*	-3	-1
O=C(O)CCC(=O)OCCc1cc2ccccc2c(=O)o1	-1	-4	0	0	0
Cc1cc(NC(=O)COC(=O)[C@@H](NS(=O)(=O)c2ccccc2)C(C)C)no1	-1	-8	43*	11	-2
CCOc1ccc2nc(NCCNC(=O)Nc3cccc(C)c3)c(C#N)cc2c1	.	.	.	320*	.
C[C@H]1CN([C@@H](C)CO)C(=O)c2cc(C3=CCCC3)cnc2O[C@H]1CN(C)Cc1cccnc1	-2	-6	0	-10	0
C[C@H](CO)N1C[C@H](C)[C@@H](CN(C)S(=O)(=O)c2ccccc2)Oc2ccc(NS(=O)(=O)c3ccc(F)cc3)cc2CC1=O	-2	0	0	-11	0
CCCNC(=O)C[C@H]1CC[C@H]2[C@H](COc3ccc(NC(=O)Nc4cccc(C)c4)cc3C(=O)N2C)O1	1	-1	0	-5	-2
C[C@@H]1CN([C@H](C)CO)C(=O)Cc2cc(NC(=O)CCC(F)(F)F)ccc2O[C@H]1CN(C)Cc1ccc(C(=O)Nc2ccccc2N)cc1	-1	.	0	16	-2
C[C@@H]1CN([C@@H](C)CO)C(=O)c2cc(NS(=O)(=O)c3ccccc3)ccc2O[C@H]1CN(C)Cc1ccc(C(=O)O)cc1	-2	0	0	6	0
CCOC(=O)c1c(/N=C/C2=C(O)CC(C)(C)CC2=O)sc2c1CCCC2	2	-7	0	9	0
SMILES	CASP6 VEID inh	SIRT5 inh	FGF22 binding	INS-1E GSIS act	ERAP1 HTS inh
CCC[N+]1(CC#CC2(O)CCCCC2)CCOCC1	1	.	0	6	85*
S=C(Nc1ccc(Nc2ccccc2)cc1)N1CCN(c2ncccn2)CC1	-3	-5	43*	12	-4
Cc1noc(C)c1NC(=O)Nc1ccc2c(c1)C(=O)N(C)[C@H]1CC[C@H](CC(=O)N(C)C)O[C@H]1CO2	-1	-3	0	1	-4
CCn1c(=O)cc(OCC(=O)NCCc2ccc(OC)c(OC)c2)c2ccccc21	-2	20*	0	22	5
N#C/C(=C/c1cc(Cl)c(O)c(Cl)c1)C(=O)N1CCCCC1	1	4	0	-31	5
C[C@H]1CN([C@@H](C)CO)C(=O)c2cccc(NC(=O)c3ccncc3)c2O[C@@H]1CN(C)Cc1ccc2c(c1)OCO2	-1	-3	0	-1	-1
COc1ccc([C@@H]2[C@@H]3C(=O)N(C(C)(C)C)C(=O)[C@@H]3[C@]3(Cc4ccc(Cl)cc4)C(=O)N(c4ccc(C)cc4)C(=O)N23)cc1	-1	-9	0	-8	8
COCC(=O)N(C)C[C@@H]1Oc2cc(-c3ccccc3F)ccc2S(=O)(=O)N([C@@H](C)CO)C[C@H]1C	-1	2	0	0	1
c1ccc2nc(-c3nccs3)ccc2c1	1	-2	44*	18	3
CSc1ncc(C(C)=O)c(C)n1	0	3	2.5*	0	-1
CN1C(=O)c2ccccc2Cc2c(NCc3ccccc3)ncnc21	3	.	43*	.	1
COC(=O)C(CCSC)NC(=O)c1cc2c(n(-c3ccccc3)c1=O)CCCC2=O (configuration not stated)	1	0	0	12	14
COc1ccc(S(=O)(=O)Nc2ccc3c(c2)C(=O)N([C@@H](C)CO)C[C@@H](C)[C@H](CN(C)Cc2ccc(Oc4ccccc4)cc2)O3)cc1	1	25*	-1	-11	-3
O=C(Nc1ccc(N2CCN(C(=O)c3cccs3)CC2)cc1)c1cccnc1	1	0	43*	-3	13
CCNc1ccc(C(=O)OCC(=O)NCc2ccccc2Cl)cc1[N+](=O)[O-]	.	.	.	59*	.
CCc1ccc(OCC(=O)NC(NC(=S)Nc2ccccc2C)C(Cl)(Cl)Cl)cc1 (configuration not stated)	-1	.	0	.	5
